Here are results for 68 molecules from PubChem BioAssay AID624255 (Broad Institute, 2012).

Screen size: about 77,000 compounds; about 4,600 (6%) were called active. Inconclusive results (about 1%) are left out. Many of the other results were omitted from the sample, so actives are more common in it than they were. Unmarked numbers belong to inactive results.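 The calls were made as follows: active = mean inhibition above about 93%, with at least 55% of replicates each passing it (limit read from the data, passing the limit was not always enough); inconclusive = only one of those two conditions holds; inactive = neither condition holds.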

The assay in a line: growth inhibition of T. cruzi in host fibroblasts – cell-based, beta-gal Tulahuen parasites, NIH3T3 host, luminescence, primary screen (AID 624255). As to conditions: T. cruzi beta-gal in NIH3T3, GalScreen luminescence, 90 h; at 8.34 µM; active compounds read high.
What is called inhibition is the drop in the measured response relative to a control, in per cent. As for `COCC#Cc1cnc2c(c1)C(=O)N([C@@H](C)CO)C[C@@H](C)[C@@H](CN(C)C(=O)c1cccnc1)O2`, the inhibition is 71.4%. On to `COc1cccc(-c2ccc3n(c2=O)C[C@@H]2[C@@H](CO)[C@H](C(=O)N4CCCCC4)N[C@H]32)c1`, for which the inhibition was 13.4%. In the case of `C[C@H](CO)N1C[C@H](C)[C@@H](CN(C)S(=O)(=O)c2ccccc2)Oc2ncc(-c3ccncc3)cc2C1=O`, the inhibition is 2.86%. In the case of `C[C@H](CO)N1C[C@H](C)[C@H](CN(C)C(=O)CCC(F)(F)F)OCCCC[C@H](C)Oc2ccc(NS(C)(=O)=O)cc2C1=O`, the inhibition was -3.61%. As for `COc1ccc(CN(C)C[C@@H]2OCCCC[C@@H](C)Oc3ccc(NC(=O)Nc4ccc(OC)cc4)cc3C(=O)N([C@@H](C)CO)C[C@@H]2C)cc1`, the inhibition is 24.8%.

For the molecule `O=C(c1ccccn1)N1CC[C@@H]2[C@H]1c1cc(-c3ccccc3)ccc1N[C@@H]2CO`, the inhibition was 106% (active). To `COCC(=O)N(C)C[C@H]1Oc2ncc(-c3cccc(OC)c3)cc2C(=O)N([C@H](C)CO)C[C@H]1C` belongs -6.11%; to `CCCC#Cc1cnc2c(c1)C(=O)N([C@H](C)CO)C[C@H](C)[C@@H](CN(C)S(=O)(=O)c1ccccc1)O2`, 75.2%; to `C[C@H](CO)N1C[C@H](C)[C@H](CN(C)Cc2cccnc2)Oc2cc(C#CC3CCCC3)ccc2S1(=O)=O`, 97.8% (active). In the case of `C[C@@H]1CN([C@H](C)CO)C(=O)c2cccc(NC(=O)c3cnccn3)c2O[C@@H]1CN(C)Cc1ccc(C(=O)Nc2ccccc2N)cc1`, the inhibition is 109% (active). The same measure for `CC(C)C#Cc1ccc2c(c1)O[C@@H](CN(C)Cc1ccncc1)[C@@H](C)CN([C@@H](C)CO)S2(=O)=O`: 122% (active). The same measure for `C[C@@H]1CCCCO[C@H](CN(C)C(=O)NC2CCCCC2)[C@H](C)CN([C@H](C)CO)C(=O)c2cc(NC(=O)Nc3ccc(F)cc3)ccc2O1`: 110% (active); for `CCCNC(=O)N1[C@@H]2c3ccc(-c4ccccc4OC)c(=O)n3C[C@H]1[C@H](CO)[C@H]2C(=O)N(C)C`: 1.54%; for `CO[C@H]1CN(C)C(=O)c2cc(NC(=O)C3CC3)ccc2OC[C@@H](C)N(CCc2ccccc2)C[C@H]1C`: 11.1%. Take `O=S(=O)(Cc1ccccc1)NCC[C@@H]1CC[C@@H](NS(=O)(=O)c2ccccc2)[C@@H](CO)O1`: the inhibition is -0.486%.

In the case of `O=C(C1CCC1)N1C[C@H]2[C@@H](c3ccccc31)[C@@H](CO)N2C(=O)c1ccccc1F`, the inhibition was 5.17%. As for `CCC(=O)N1C[C@H](C)[C@H](OC)CN(C)C(=O)c2ccc(NC(=O)Nc3ccccc3)cc2OC[C@H]1C`, the inhibition was -75.2%. The same measure for `O=C(CN1CCOCC1)N[C@@H]1CC[C@H](CCNS(=O)(=O)c2ccccc2F)O[C@H]1CO`: 2.08%; for `C[C@@H]1CN([C@@H](C)CO)C(=O)CCCn2nncc2CO[C@@H]1CN(C)Cc1ccccc1`: -1.5%.

With `C[C@@H]1CN([C@H](C)CO)C(=O)c2cc(C3=CCCC3)cnc2O[C@@H]1CN(C)C(=O)Nc1ccc(F)cc1`, the inhibition is 15.9%. As to `COC(=O)C[C@H]1C[C@@H]2c3cc(NC(=O)Nc4ccccc4)ccc3O[C@@H]2[C@@H](CO)O1`, the inhibition was 57.1%. With `COc1ccccc1C#Cc1cnc2c(c1)C(=O)N([C@@H](C)CO)C[C@@H](C)[C@H](CN(C)C(=O)CN(C)C)O2`, the inhibition is 36.2%. Consider `CO[C@@H]1CC[C@@H]2CCOc3ccc(C#N)cc3C(=O)N(C)C[C@@H](C)C(=O)N(C)C[C@@H]1O2`, for which the inhibition was 9.86%.

With `CCCNC(=O)C[C@H]1CC[C@H]2[C@@H](COC[C@H](O)CN2C(=O)Nc2c(C)noc2C)O1`, the inhibition is -19.4%. To `CCC(=O)N(C)C[C@H]1[C@H](c2ccc(-c3ccccc3F)cc2)[C@@H](CO)N1C(C)=O` belongs 8.38%. Take `C[C@H]1CN([C@@H](C)CO)C(=O)c2cc(C#CC3CCCCC3)cnc2O[C@H]1CN(C)S(=O)(=O)c1ccccc1`: the inhibition was 104% (active).

For `COc1ccccc1-c1ccc([C@@H]2[C@@H](CO)N3CCCCN(S(=O)(=O)c4cn(C)cn4)C[C@H]23)cc1`, the inhibition was 42.2%. Turning to `Cc1ccccc1S(=O)(=O)N1CC[C@H]2[C@H](CO)Nc3ccc(-c4cccc(F)c4)cc3[C@H]21`, the inhibition is 100% (active). As to `CNC(=O)C[C@@H]1CC[C@@H]2[C@H](COc3ccc(NC(=O)c4cccs4)cc3C(=O)N2C)O1`, the inhibition was 9.57%. As to `CN1C(=O)c2cc(NC(=O)Nc3ccccc3F)ccc2OC[C@H]2O[C@H](CC(=O)NCc3ccc(-c4ccccc4)cc3)CC[C@H]21`, the inhibition is 101% (active).

For the molecule `CCCC#Cc1cnc2c(c1)C(=O)N([C@H](C)CO)C[C@H](C)[C@@H](CN(C)Cc1ccccc1)O2`, the inhibition is 18.3%.

On to `COCC(=O)N1CCCCN2[C@H](C1)[C@@H](c1ccc(-c3ccccc3)cc1)[C@@H]2CO`, for which the inhibition was 53.8%.

Turning to `CCN(C[C@@H]1[C@@H](c2ccccc2)[C@H](CO)N1C(C)=O)C(=O)NC(C)C`, the inhibition is 7.85%. Regarding `C[C@@H]1CCCCO[C@H](CN(C)C(=O)Nc2cccc3ccccc23)[C@@H](C)CN([C@@H](C)CO)C(=O)c2cc(NC(=O)Nc3ccc(F)cc3)ccc2O1`, the inhibition was 91.1%. For the molecule `C[C@@H]1CN([C@H](C)CO)S(=O)(=O)c2ccc(C#CCN(C)C)cc2O[C@@H]1CN(C)C`, the inhibition is -35.4%. The same measure for `CC(C)CC#Cc1cnc2c(c1)C(=O)N([C@H](C)CO)C[C@H](C)[C@@H](CN(C)C(=O)Cc1cccnc1)O2`: 3.64%; for `C[C@@H]1CN([C@@H](C)CO)C(=O)Cc2cc(NC(=O)C3CCCCC3)ccc2O[C@@H]1CN(C)Cc1ccc(C(=O)Nc2ccccc2N)cc1`: 103% (active). As to `CCC(=O)N(C)C[C@@H]1Oc2cc(C#CCN(C)C)ccc2S(=O)(=O)N([C@H](C)CO)C[C@H]1C`, the inhibition was 101% (active). To `CC(C)C#Cc1cnc2c(c1)C(=O)N([C@@H](C)CO)C[C@@H](C)[C@H](CN(C)C(=O)CCN1CCCCC1)O2` belongs 15%; to `COc1ccccc1-c1ccc([C@@H]2[C@@H](CO)N3CCCCN(C(=O)c4ccncc4)C[C@@H]23)cc1`, 52.8%.

With `C[C@@H]1CN([C@@H](C)CO)S(=O)(=O)c2ccc(C#CCC3CCCC3)cc2O[C@@H]1CN(C)C`, the inhibition was 2.02%.

`COc1ccccc1NC(=O)N[C@H]1CC[C@@H](CCn2cc(C3(O)CCCC3)nn2)O[C@@H]1CO`: the inhibition was 0.23%. On to `COc1ccc(-c2ccc3c(c2)[C@H]2[C@H](CCN2S(=O)(=O)c2ccccc2F)[C@H](CO)N3)cc1`, for which the inhibition is 14.9%. As for `Cc1noc(C)c1NC(=O)Nc1ccc2c(c1)C(=O)N([C@H](C)CO)C[C@@H](C)[C@H](CN(C)S(=O)(=O)c1ccc(Cl)cc1)OCCCC[C@H](C)O2`, the inhibition is 53.3%. As for `COc1ccc(S(=O)(=O)Nc2ccc3c(c2)C(=O)N([C@@H](C)CO)C[C@H](C)[C@@H](CN(C)S(=O)(=O)c2ccc(F)cc2)OCCCC[C@H](C)O3)cc1`, the inhibition was 85%. The same measure for `C[C@@H]1CN([C@@H](C)CO)S(=O)(=O)c2ccc(/C=C/c3ccccc3)cc2O[C@H]1CN(C)Cc1ccccc1`: 107% (active). As for `CCN(C[C@H]1[C@H](c2ccccc2)[C@H](CO)N1C(=O)C1CC1)C(=O)NC1CCCC1`, the inhibition was 96.5% (active). On to `C[C@@H]1CN([C@@H](C)CO)C(=O)c2cc(-c3cncnc3)cnc2O[C@H]1CN(C)C(=O)c1cccc(F)c1`, for which the inhibition was 0.0585%.

Consider `CC(=O)N1CCCCN2[C@H](CO)[C@H](c3ccc(-c4ccccc4)cc3)[C@@H]2C1`, for which the inhibition was 72.8%.

Turning to `COCC(=O)N1CCCCN2[C@H](CO)[C@@H](c3ccc(-c4ccc(OC)cc4)cc3)[C@@H]2C1`, the inhibition is 4.91%.

Turning to `CS(=O)(=O)N1[C@H](C#N)[C@H](c2ccc(C#CC3CC3)cc2)[C@H]1CO`, the inhibition is 93%. As for `C[C@@H]1CN([C@H](C)CO)C(=O)c2cc(NC(=O)Nc3ccccc3)ccc2O[C@H]1CN(C)Cc1ccc(Cl)c(Cl)c1`, the inhibition was -217%. The same measure for `CCCC#Cc1ccc2c(c1)O[C@H](CN(C)C(=O)C1CCCCC1)[C@H](C)CN([C@H](C)CO)S2(=O)=O`: 68.4%; for `COc1ccccc1C#Cc1ccc([C@@H]2[C@H](CO)N3CCCCN(C(=O)C4CCCC4)C[C@@H]23)cc1`: 109% (active). Take `C[C@@H](O)C#Cc1ccc([C@@H]2[C@H](CO)N3CCCCN(S(=O)(=O)c4ccccc4)C[C@@H]23)cc1`: the inhibition is 107% (active). As for `C[C@@H]1CCCCO[C@@H](CN(C)S(C)(=O)=O)[C@H](C)CN([C@@H](C)CO)C(=O)c2cc(NS(=O)(=O)c3ccc(F)cc3)ccc2O1`, the inhibition was -87.8%. In the case of `C[C@H](CO)N1C[C@H](C)[C@H](CN(C)Cc2ccc(C(F)(F)F)cc2)OCCCC[C@H](C)Oc2ccc(NS(=O)(=O)c3ccc(Cl)cc3)cc2C1=O`, the inhibition is 98.6% (active). `CCC(=O)N1CCCCN2[C@H](C1)[C@@H](c1ccc(C#CCOC)cc1)[C@@H]2CO`: the inhibition was 14%. On to `COc1cccc(NC(=O)N(C)C[C@H]2Oc3ncc(C4=CCCCC4)cc3C(=O)N([C@H](C)CO)C[C@H]2C)c1`, for which the inhibition was -8.07%.

In the case of `C[C@@H]1CCCCO[C@@H](CN(C)CC2CC2)[C@@H](C)CN([C@H](C)CO)C(=O)c2cc(NC(=O)C3CCCCC3)ccc2O1`, the inhibition was 89%. Turning to `CCCC#Cc1ccc([C@@H]2[C@@H](C#N)N(C(=O)C3CCCC3)[C@@H]2CO)cc1`, the inhibition was 102% (active). Consider `Cc1noc(C)c1S(=O)(=O)Nc1ccc2c(c1)C(=O)N([C@@H](C)CO)C[C@@H](C)[C@H](CN(C)C(=O)Nc1cccc3ccccc13)O2`, for which the inhibition is -148%. The same measure for `CCN1[C@@H]2Cn3c(ccc(-c4cccnc4)c3=O)[C@H]1[C@@H](C(=O)NC1CCCCC1)[C@@H]2CO`: -16.4%; for `COc1ccc(CN(C)C[C@@H]2OCCCC[C@H](C)Oc3ccc(NC(=O)c4ccccc4)cc3C(=O)N([C@H](C)CO)C[C@H]2C)cc1`: 76.8%.

Consider `C[C@@H]1CN([C@@H](C)CO)C(=O)c2cc(-c3cncnc3)cnc2O[C@@H]1CN(C)C(=O)c1ccccc1F`, for which the inhibition was 92.3%. Consider `C[C@@H]1CCCCO[C@H](CN(C)Cc2ccc(Cl)c(Cl)c2)[C@@H](C)CN([C@@H](C)CO)C(=O)c2cc(NC(=O)Nc3ccccc3)ccc2O1`, for which the inhibition was 70.7%.

In the case of `CN1C[C@H](O)COC[C@H]2O[C@H](CC(=O)NC3CCC3)CC[C@@H]21`, the inhibition was -61.9%. As to `OC[C@H]1[C@@H](c2ccc(-c3ccccc3F)cc2)[C@@H]2CN(Cc3ccncc3)CCCCN12`, the inhibition was 93.1%.
